This is an account of results in ChEMBL document CHEMBL4513216, “Probing the Open Global Health Chemical Diversity Library for Multistage-Active Starting Points for Next-Generation Antimalarials” (ACS Infect Dis, 2020).

Among all 69,000 compounds or so, about 8,600 (12%) showed an effect of 50% or more. This excerpt belongs to a sample that is enriched for strong results.

For the assay, the system named is Plasmodium berghei. Kind of assay: Screen against P. berghei liver stage (PbLuc), transformed with Luciferase, at 10uM. It counts as functional, HepG2. As to conditions: tested at 10 uM.
In the case of `COc1ccc(O)c(C(=O)NCC2CCCN(C3CCOCC3)C2)c1` (stereo unspecified), the INHIBITION is given as 14.3%.

On to `CCN1CC(Oc2ccc(Cl)cc2)=NC(SCC(=O)c2ccccc2)=N1`, for which the INHIBITION is 55.5%. The figure for `c1cnc(N2C[C@H](OCC3CCOCC3)[C@H]3COC[C@H]32)nc1` is 68.9%. Consider `CCOCc1cccc(NCc2c[nH]nc2-c2cccnc2)c1`, for which the INHIBITION came out at 49.1%. Regarding `CCC(=O)N1CC[C@H]2[C@H](C[C@@H](Cn3cccn3)N2c2nccs2)C1`, the INHIBITION was 21.6%. The figure for `CNC(=O)CC1CC2(CCN(Cc3nccs3)CC2)c2ccccc21` (stereo unspecified) is -0.113%; for `COc1c(Br)c(CC2CC(CO)=NO2)c(Br)c2c1OCO2` (stereo unspecified) it is 42.4%. As for `Cc1ccc(N2CCCC3(COCCN(c4ncccn4)C3)C2)nn1` (stereo unspecified), the INHIBITION was determined as -37.9%. Consider `COc1cc(N2C[C@H]3OCC[C@H]3[C@H](C(=O)N3CCCC3)C2)ncn1`, for which the INHIBITION is recorded as 30.3%. Take `CC(=Cc1ccccc1)CNCc1cccc(C(N)=O)c1`: the INHIBITION was 4.3%.

As for `O=C(NC1CC1)C1CN(c2nc3ccccc3s2)CCN1` (stereo unspecified), the INHIBITION stood at 65.6%. The figure for `Cc1cc(OCC(=O)NS(=O)(=O)c2cccnc2)ccc1Cl` is 38.5%; for `O=C(Cc1ccsc1)N1CCCC(c2n[nH]c3nccnc23)C1` (stereo unspecified) it is 59.1%. The figure for `O=C1COC2(CCN(Cc3cccs3)CC2)CN1c1ccccc1` is 26.8%; for `CN(CCOc1ccc(Cl)cc1)Cc1ccc(S(=O)(=O)N(C)C)o1` it is 51%; for `C[C@H]1CN(c2ccccn2)C[C@@]12CCN(Cc1cccnc1)C2=O` it is 48.4%.

Take `O=C(NCc1cccs1)[C@H]1CC[C@@H]2[C@@H](CCN2Cc2ccoc2)O1`: the INHIBITION worked out at -5.31%. The figure for `CCN(Cc1ccc(C(C)=O)cc1)CC1CCOCC1` is 14.6%; for `CN1CCCC(c2cccc(Cc3ccccc3Cl)n2)C1` (stereo unspecified) it is 51.7%; for `Cc1cccc(C)c1OCCNC(=O)CN1CCN(C)CC1C` (stereo unspecified) it is -17.7%.

Regarding `CC(C)(C)c1ccc(OCc2nc3c(c(=O)[nH]2)CCNC3)cc1`, the INHIBITION is listed as -13.3%. `CCN(CC)CC1CCN(Cc2ncc(C(C)(C)C)o2)CC1`: the INHIBITION came to 47.4%. The figure for `Cn1ccnc1CNC(=O)N(CCCO)C1CCc2ccccc21` (stereo unspecified) is 8.05%; for `COc1ccc2c(c1)C1(CCN(Cc3ccncc3)CC1)N(C)CC2` it is -9.67%; for `CC1CN(CC2CCCC2)CCN1c1ccc2nncn2n1` (stereo unspecified) it is 82.6%. Regarding `CCc1ccc2c(c1)C(CCNC(=O)Cc1cccc(F)c1)C(=O)N2` (stereo unspecified), the INHIBITION was found to be 37.8%. The figure for `O=C(NCc1nnc2n1CCC2)c1ccc(Br)s1` is 49.4%; for `CC(Sc1n[nH]c(-c2ccc3c(c2)CCC3)n1)C(N)=O` (stereo unspecified) it is -56.1%.

As to `CC(C)(C)C(=O)CN1Cc2ccccc2NCCC1=O`, the INHIBITION is on record as 10.9%. Consider `C=Cc1ccc(CN2CCCC3(CNC(=O)c4ccccc4O3)C2)cc1` (stereo unspecified), for which the INHIBITION turned out to be 29.2%. The figure for `NC(=O)c1ccc(NC2CCOC3(CCCC3)C2)nn1` (stereo unspecified) is 7.18%; for `Cc1cc2ccccc2n1CCC(=O)N1CCN(C)CC1C(N)=O` (stereo unspecified) it is 34.9%. The figure for `CCOC(=O)CSc1nnc([C@@H](N)C(C)C)o1` is 2.49%; for `Cc1c(O)oc(-c2ccc(Br)cc2)nc1=O` it is 55.5%. The figure for `CS(=O)(=O)NC1CCCN(C(=O)NCc2cccnc2)C1` (stereo unspecified) is -6.62%; for `CC(C)n1cc(CN2CCCN(C(=O)C(C)n3cncn3)CC2)cn1` (stereo unspecified) it is 26.4%; for `NC(=O)N1CCC2(CC1)CN(Cc1cccnc1)C(=O)CO2` it is 2.4%. For `CN(c1cccnn1)[C@@H]1CC[C@@H]2CN(Cc3ccccc3C(=O)O)C[C@@H]21`, the INHIBITION is listed as 19.65%. The figure for `COCCNC(=O)[C@H]1C[C@@H]2CCN(c3ccncn3)C[C@H]2O1` is 7.53%.

Regarding `COCc1ncn2c1CN(C(=O)c1ccc[nH]1)CC2`, the INHIBITION turned out to be -20.1%. Consider `O=C(NC[C@H]1OC[C@@H](NCc2ccccc2F)[C@@H]1O)Nc1ccccc1`, for which the INHIBITION was -13.4%. The figure for `CN(C)C(=O)C1CCN(Cn2nc(-c3ccc(F)cc3)oc2=O)CC1` is 34.7%; for `COC(=O)CCC(=O)N1CCc2nc(C(=O)N3CCCCC3)sc2CC1` it is 57.1%; for `CC(C)n1nnc(CC(=O)NCC2(c3ccccc3F)CCOCC2)n1` it is 27.05%. With `Cc1cc(N2CCC(CO)(CC3CCCCO3)CC2)nc2ccccc12` (stereo unspecified), the INHIBITION worked out at 53%. Turning to `CC(C)c1nn(C)c(N(C)C)c1CNC1CCOc2ccccc21` (stereo unspecified), the INHIBITION is recorded as 12.2%. As for `Cc1nnc(CN(CCc2ccccc2)C2CCN(C)CC2)s1`, the INHIBITION is reported as 4.12%. The figure for `Cc1cc(Nc2nc(C)cc(C)n2)cc(C2CCCN2)n1` (stereo unspecified) is 49.2%; for `COc1cccc(CNCC2(COc3cccnc3)C[C@@H](O)[C@@H](O)C2)c1` (stereo partly specified) it is 46.4%. The figure for `Cc1cccc(CN2CCC3(CCCN(C(=O)N4CCCC4)C3)C2=O)n1` (stereo unspecified) is -29.3%. Regarding `COC(C)Cc1nc(-c2cnn3c(C)cc(C)nc23)no1` (stereo unspecified), the INHIBITION was 31.2%. With `Cc1n[nH]c(C)c1-c1nccnc1CC1CCNC1` (stereo unspecified), the INHIBITION was 25%. The figure for `CC(=O)c1cccc(-n2nc(C(C)=O)c(C(C)=O)c2C)c1` is 0.325%; for `Cc1ccc(C(=O)N2CCN(C)C3(CCC(=O)N(C)CC3)C2)c(F)c1` (stereo unspecified) it is 15.8%; for `Cc1cc(C)c2c(NCc3nncn3C3CCCCC3)ncnc2n1` it is -41.4%.

As to `CN1CCCCC12CCN(c1nncs1)CC2`, the INHIBITION is -0.804%. The figure for `O=C(CCc1ccccc1)N1CCCC(c2n[nH]c3nccnc23)C1` (stereo unspecified) is 32.8%; for `N[C@H]1CN(C(=O)c2ccc(Cl)cc2O)C[C@@H]1C1CC1` it is 61%.

On to `CCOc1cc(=O)n2c(c1C(=O)OCc1ccc(OC)cc1)CCCC2`, for which the INHIBITION was 27.6%. In the case of `O=S(=O)(c1cn[nH]c1)N1CCC(O)(CN2CCOCC2)C1` (stereo unspecified), the INHIBITION is listed as 38.5%. The figure for `CC1CN(C)CCN1C(=O)c1ccn(-c2ccc(F)cc2)n1` (stereo unspecified) is 56.6%; for `c1ccc(CNC2CCc3ncnn3C2)nc1` (stereo unspecified) it is -0.847%.

As for `Cc1cccc(-n2cc3[nH]c(=O)[nH]n3c2=O)c1`, the INHIBITION was 36.3%.

Turning to `Cn1ccnc1CN1CCO[C@H]2C(CNC(=O)c3ccco3)CC[C@@H]21` (stereo partly specified), the INHIBITION came to 16.9%. The figure for `CC1(C)CC(n2cc3nc(N)[nH]cc-3c2=O)CC(C)(C)N1` is 3.47%; for `CCSCCn1cc(-c2nccs2)nn1` it is -17.5%; for `Cn1nnnc1SCc1cc2c(cc1Cl)OCO2` it is 25.2%.

Regarding `Cc1nn(C)c(Cl)c1CNCc1cccnc1N1CCN(C)CC1`, the INHIBITION came out at 13.4%. The figure for `CN(CC(=O)NC(Cc1ccsc1)c1cccnc1)Cc1cccnc1` (stereo unspecified) is 64.6%.

On to `CC(C)c1cc(NC(=O)CN2CCCC2c2noc(C(C)C)n2)on1` (stereo unspecified), for which the INHIBITION worked out at 52.3%. The figure for `O=C(C1CCCO1)N1CCC2(CC1)COCCN(Cc1cccnc1)C2` (stereo unspecified) is 12.2%.
